Only some compounds are listed: those with a hit (about 3.1% of all), similar ones and a draw of the others.
PPC-1+TRAIL kill: compounds killing PPC-1 cancer cells with TRAIL present (potentiator screen, no TRAIL-free arm); PPC-1 cells + TRAIL, ATPLite viability luminescence; cell killing (% activity), % at 4 µM or 5 µM; 220,000 tested, 0.41% active;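 active means cell killing above 50% in the first pass at 4 µM, then a duplicate retest at 5 µM averaging 50% or more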;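 further: plate controls were cells with TRAIL plus DMSO for no effect and medium-only wells lacking cells for full effect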
KKLEB tox: CF airway cell cytotoxicity counter-screen. KKLEB CF airway cells viability, ATPlite luminescence, overnight; hits give low values; cells stimulated with P. aeruginosa culture filtrate. activity change (cytotoxicity), % at 5 µM. 360,000 tested, 0.36% active. AID 602141;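 active means corrected activity change at or below -50% at 5 µM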
CF NFkB block: cystic fibrosis NF-kB activation inhibition | KKLEB NF-kB-GFP reporter, PAF-induced, GFP fluorescence overnight | inhibition, % at 5 µM | 360,000 tested, 0.86% active | AID 588850;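 active means at least 50% inhibition at 5 µM, scaled per plate between neutral and stimulator controls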;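 further: PAF is a Pseudomonas aeruginosa culture filtrate used as stimulus; plate controls were PAF-stimulated DMSO wells for no effect and unstimulated DMSO wells for full effect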
Peg3 promoter: inhibitors of Peg3 promoter | 360,000 tested, 1.7% active | inhibition, % at 20 µM | HeLa PEG-Prom luciferase reporter, luminescence, overnight;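 active means inhibition of at least 50% at 20 µM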
HIF-2a block: inhibitors of HIF-2a | 786-0 RCC cells HIF-2a reporter, luciferase luminescence, overnight | inhibition, % at 18.8 µM | 360,000 tested, 0.72% active;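 active means inhibition of the luminescence signal of 40% or more relative to plate controls, in a single-dose primary screen at 18.75 µM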
C8 TRAIL sens: caspase-8 TRAIL sensitization. AID 624354. 360,000 tested, 1% active. NB7+C8 cells + TRAIL, ATPlite viability luminescence. inhibition (viability loss, TRAIL sensitization), % at 10 µM;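 active means compounds causing at least 50% loss of cell viability in the single-dose screen, relative to plate controls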
Mdm2 MdmX conf: confirmation of inhibitors of human Mdm2/MdmX interaction, set 2 | SaOS-2 split-luciferase Mdm2/MdmX complementation, luminescence | 740 tested, 99% active | AID 504601 | inhibition, % at 8 µM | shares compounds with HIF-2a block;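 active means mean inhibition of the luminescence signal across two replicates at or above 26 percent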
Target sequence (O15151 whole entry, looked up): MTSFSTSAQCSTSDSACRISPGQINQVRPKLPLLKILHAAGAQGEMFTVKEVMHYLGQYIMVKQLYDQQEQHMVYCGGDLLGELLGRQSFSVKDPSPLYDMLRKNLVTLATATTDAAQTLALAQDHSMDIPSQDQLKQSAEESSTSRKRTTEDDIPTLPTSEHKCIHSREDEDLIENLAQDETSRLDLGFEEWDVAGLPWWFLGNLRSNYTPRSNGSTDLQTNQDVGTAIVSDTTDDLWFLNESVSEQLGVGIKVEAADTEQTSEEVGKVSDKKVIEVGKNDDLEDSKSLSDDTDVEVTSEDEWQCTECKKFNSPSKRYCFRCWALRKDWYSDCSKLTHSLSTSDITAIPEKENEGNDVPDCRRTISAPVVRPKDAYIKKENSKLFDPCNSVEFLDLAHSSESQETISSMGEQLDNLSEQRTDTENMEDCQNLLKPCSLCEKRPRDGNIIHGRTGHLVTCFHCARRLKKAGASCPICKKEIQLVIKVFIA
Target sequence (Q00987 whole entry, looked up): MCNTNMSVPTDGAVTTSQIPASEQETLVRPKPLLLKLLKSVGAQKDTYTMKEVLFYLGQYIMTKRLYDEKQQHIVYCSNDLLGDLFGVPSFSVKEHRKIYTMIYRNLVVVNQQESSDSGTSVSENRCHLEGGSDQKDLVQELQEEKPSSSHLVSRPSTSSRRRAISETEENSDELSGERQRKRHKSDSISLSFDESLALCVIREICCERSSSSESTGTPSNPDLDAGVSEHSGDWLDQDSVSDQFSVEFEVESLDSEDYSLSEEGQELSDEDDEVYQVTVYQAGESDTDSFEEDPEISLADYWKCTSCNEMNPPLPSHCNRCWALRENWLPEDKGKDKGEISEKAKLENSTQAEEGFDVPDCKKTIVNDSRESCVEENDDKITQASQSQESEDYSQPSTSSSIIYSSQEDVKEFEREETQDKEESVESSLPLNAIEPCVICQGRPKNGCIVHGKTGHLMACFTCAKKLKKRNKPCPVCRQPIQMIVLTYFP
HIF-2a inh conf: HIF-2a inhibition, single concentration confirmation; shares compounds with HIF-2a block; 786-0 RCC cells, HIF-2a luciferase reporter luminescence, overnight; inhibition, % at 18.8 µM; 1,800 tested, 56% active; AID 651580;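 active means mean inhibition across four replicates of at least 40 percent at the single tested concentration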
HIF-1a cs: counter-screen for HIF-2a inhibitors: HIF-1a inhibition in MiaPaCa-2 cells; shares compounds with HIF-2a block; MiaPaCa-2 HIF-1a luciferase reporter, desferoxamine, overnight; inhibition, % at 18.8 µM; 1,800 tested, 72% active; AID 651589;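 active means mean inhibition of the reporter signal across four replicates at the single tested dose of 50% or more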
Starred values were filed as active, the others as inactive; · = no result shown; ! = a repeat was not active.

SMILES	PPC-1+TRAIL kill	KKLEB tox	CF NFkB block	Peg3 promoter	HIF-2a block	C8 TRAIL sens	HIF-2a inh conf	HIF-1a cs	others
CCN(CC)S(=O)(=O)c1cc(NC(=O)Cn2ncc(Cl)c(Cl)c2=O)ccc1C	17	-66*	89*	101*	97*	62*	48*	104*	Mdm2 MdmX conf=103*
COc1ccccc1C=CC(=O)C=Cc1ccccc1OC	·	-4	-179	99*	70*	14	55*	100*
COc1ccc(/C=C2/SC(=S)N(CCC(=O)N3CCN(C)CC3)C2=O)cc1	·	-3	-10	-9	24	1	·	·
NC(=O)c1cc2ccncc2c2ccccc12	-9	-7	79*	-16	33	17	·	·	Mdm2 MdmX conf=98*
N#Cc1sc2nccc(Nc3ccccc3)c2c1N	·	-14	81*	23	17	-12	·	·	Mdm2 MdmX conf=91*
O=C(Cc1coc2cc3c(cc12)CCC3)OCC(=O)N1CCCC1=O	11	-16	35	28	80*	-3	77*	83*
N#Cc1cccc(S(=O)(=O)NCC(=O)OCC(=O)NCc2ccccc2)c1	·	-5	2	13	0	4	·	·
c1ccc2c(c1)ncn2CCn1cnc2ccccc21	8	-1	10	-1	3	9	·	·
N#CC1=C(N)N2C(=C(C#N)C13CCN(Cc1ccccc1)CC3)Nc1ccccc12	-1	-2	16	0	-25	0	·	·
CCOc1ccc(CSc2nc(C)cc(COC)c2C#N)cc1OCC	·	-2	23	20	8	-4	·	·
CN(C(=O)c1ccc(NC(=O)Cc2cccc(NC(=O)C3CCCN(C(=O)C4CCCC4)C3)c2)cc1)C1CCCC1 (configuration not stated)	·	0	4	10	7	-1	·	·
O=C(O)c1cccc(NC2=C(Cl)C(=O)c3ccccc3C2=O)c1	24	-1	-12	-128	-81	8	·	·
COC(=O)CSc1nc(N)c(C#N)c(-c2ccc(O)cc2)c1C#N	7	-9	12	8	40*	2	35	21
CCc1ccc(-c2nnn(CCC(=O)OC)n2)cc1	24	-5	2	-27	87*	3	94*	70*
Cc1ccc(-n2c(O)c(C=Nc3ccccc3-c3n[nH]c(=S)[nH]c3=O)c3ccccc3c2=O)c(C)c1	2	-14	2	17	43*	-5	15	85*
O=C(N/N=C\c1c(O)ccc2ccccc12)c1ccc(S(=O)(=O)N2CCCCC2)cc1	46	-35	9	64*	29	39	·	·	Mdm2 MdmX conf=87*
CCC(C)c1ccccc1NC(=O)C(C)OC(=O)CN1C(=O)NC(C)(C)C1=O (configuration not stated)	·	-4	-9	2	8	-1	·	·
O=C(CCN1C(=O)/C(=C/c2ccccc2)SC1=S)N1CCCCCC1	·	-5	31	105*	67*	42	·	·	Mdm2 MdmX conf=102*
Cc1cn([C@H]2C[C@H](O)[C@@H](CCC(=O)NCc3ccccc3)O2)c(=O)[nH]c1=O	·	2	-24	-11	10	-6	·	·
COC(=O)c1c(NC(=O)c2nc3ccccc3s2)sc2c1CC(C)(C)NC2(C)C	19	-32	34	104*	23	86*	·	·	Mdm2 MdmX conf=93*
COc1ccc(CCN2C(=O)CSC2=Nc2ccc(C(C)C)cc2)cc1OC	15	-20	11	35	9	13	·	·
CC(C)(C)N(Cc1ccc2c(c1)OCO2)C(=O)/C=C\S(=O)c1ccccc1 (configuration not stated)	·	-19	43	99*	69*	22	54*	80*
COCCn1c(=S)[nH]c2sc3c(c2c1=O)CCC(C)C3 (configuration not stated)	·	-10	0	-4	-54	17	·	·
O=C(Nc1ccc(N2CCN(Cc3ccccc3F)CC2)cc1)c1ccc([N+](=O)[O-])o1	·	-77*	81*	100*	93*	89*	31	105*
FC(F)(F)c1nc2ccccc2n2c(-c3ccc(Cl)cc3)nnc12	10	-56*	76*	51*	46*	9	25	86*
SMILES	PPC-1+TRAIL kill	KKLEB tox	CF NFkB block	Peg3 promoter	HIF-2a block	C8 TRAIL sens	HIF-2a inh conf	HIF-1a cs	others
Cn1c(/C=C/c2ccccc2)nc2ccccc2c1=O	·	-9	-12	-217	-200	-8	·	·
CCOC(=O)c1c(-c2ccc(OC)cc2)oc2c1C(OC(C)=O)CCC2 (configuration not stated)	·	·	·	·	-196	-6	·	·
CCNC(=O)C1(C)CCN(C(=O)c2c(F)ccc(C)c2F)C1 (configuration not stated)	·	0	9	9	10	-1	·	·
Cc1ccc(S(=O)(=O)N2CCN(C(=O)CN3C(=O)c4ccccc4C3=O)CC2)c(C)c1	·	-1	1	-1	7	-21	·	·
COc1ccc(Oc2c(Cl)cnn(-c3ccc(Cl)c(Cl)c3)c2=O)cc1	9	3	-20	65*	84*	89*	8	104*
CN(C)S(=O)(=O)c1ccc(SCC(=O)Nc2cccc(S(=O)(=O)N3CCCC3)c2)nc1	·	7	-12	11	3	-2	·	·
CC(C)(C)c1csc(NC(=O)C2COc3ccccc3O2)n1 (configuration not stated)	·	-4	-2	-297	-228	13	·	·
O=C(O)COc1ccc2occ(C(=O)c3ccccc3)c2c1	27	0	6	7	7	10	·	·
Cc1cccc(OCc2n(CC(=O)OC3CC(C)CCC3C(C)C)c3ccccc3[n+]2C)c1 (configuration not stated)	21	-57*	69*	103*	96*	31	27	106*	Mdm2 MdmX conf=102*
CS(=O)(=O)c1nc(-c2ccccc2)cc(-c2ccccc2)c1C#N	13	-15	61*	101*	76*	19	34	106*
COc1cc(C(=O)Nc2cc(-c3ccccc3)[nH]n2)cc(OC)c1OC	11	-5	-4	12	-9	10	·	·
CCCCNc1c(-c2ccc(OC)c(SC(C)CC)c2)nc2ccc(Cl)cn12 (configuration not stated)	·	-1	-4	6	-37	21	·	·
CCCCN(C(=O)c1ccc(S(=O)(=O)N2CCC(C)CC2)cc1)C1CCS(=O)(=O)C1 (configuration not stated)	·	-10	1	17	14	4	·	·
